Results published in PubChem BioAssay AID2501 (Southern Research Specialized Biocontainment Screening …, 2010).
The campaign covered roughly 2,200 compounds. About 1,200 (55%) were called active. No cut-off is given here; in the data, nearly all actives have IC50 up to about 92 µM. So high a share suggests a set chosen from earlier hits. Some of the results follow.

Experiment: counter assay for TAg ATPase ADP read-out – biochemical, ADP-Hunter, fluorescence, counter-screen (AID 2501);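 note: purified T antigen ATPase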
Settings: series mostly up to 100 µM

SMILES	IC50
O=C1/C(=N/n2cnnc2)c2ccccc2N1Cc1ccccc1	inactive
CCSS(=O)(=O)c1cccc2cccnc12	inactive
COc1cc(/C=C2/C(=N)N3C(=NC2=O)SN=C3S(=O)(=O)C(C)C)ccc1OS(=O)(=O)c1ccccc1	inactive
O=C(COC(=O)C1CC1)c1c[nH]c2ccccc12	inactive
COc1ccc(N=Cc2c(O)cc(C)oc2=O)cc1	6.29 µM (active)
COc1ccccc1Nc1nc(C)cs1	inactive
Nc1nc(-c2ccco2)cs1	10.8 µM (active)
O=Nc1c(-c2cccc([N+](=O)[O-])c2)nc2ncccn12	inactive
CCOc1ccc(OCCC(=O)OCC(=O)Nc2cc(OCC)c(N3CCOCC3)cc2OCC)cc1	8.04 µM (active)
CC(=O)Nc1cccc(NC(=O)COc2ccc3c(c2)OCO3)c1	inactive
N#C/C(=C\c1ccc(O)c(O)c1)C(=O)Nc1cccc2ncccc12	4.88 µM (active)
CCCCn1c(=O)c2ccccc2n2c(=S)[nH]nc12	11.3 µM (active)
CN1c2ccc(C=O)c3c(C=O)ccc(c23)N(C)C1(C)C	17.5 µM (active)
COC(=O)c1sc2nc(-c3ccco3)ccc2c1N	inactive
Cc1ccsc1/C=N/n1c(-c2cccnc2)n[nH]c1=S	25 µM (active)
O=C(NN1C(=O)/C(=C/C=C/c2ccco2)SC1=S)c1ccccc1O	inactive
CCOc1cc(S(=O)(=O)n2nc(C)cc2C)ccc1Br	inactive
Cc1ccc(NC(=O)CN2C(=O)N/C(=C/c3cc(C)n(-c4ccc(C(=O)O)cc4)c3C)C2=O)cc1	inactive
COc1ccc(N2CCN(C(CNC(=O)C3CCCCC3)c3cccnc3)CC2)cc1 (stereo not given)	9.65 µM (active)
CCOC(=O)Cn1cc(C#N)c(=O)[nH]c1=O	inactive
O=[N+]([O-])c1ccc(SCCc2ccncc2)cc1	inactive
CN(C)c1ccc(NC(=O)CSc2nnc(-c3ccco3)c(-c3ccco3)n2)cc1	6.24 µM (active)

SMILES	IC50
CCOC(=O)C1=C(N)n2c(s/c(=C\c3ccco3)c2=O)=C(C(=O)OCC)C1c1ccco1 (stereo not given)	inactive
CN(C)c1ccc(/C=C/c2cc[n+]([O-])cc2)cc1	5.15 µM (active)
Cn1cccc1Cc1nnc(SCC(=O)NCC2CCCO2)n1C (stereo not given)	inactive
COc1ccc(CNC(=S)N/N=C/c2ccc(O)c(OC)c2)cc1	7.64 µM (active)
COc1ccccc1C1/C(=C(/O)c2ccc(C)cc2)C(=O)C(=O)N1CC(C)O (stereo not given)	inactive
CCOc1ccc(/C=C(\C#N)C(=O)NC2CC2)c(OCC)c1	inactive
CN1C(=O)C2C(c3ccc(N(C)C)cc3)=NN(Cc3ccccc3)C2C1=O (stereo not given)	9.4 µM (active)
Cc1ccc(S(=O)(=O)N2CCCOC2CNC(=O)C(=O)NCCc2c[nH]c3ccccc23)cc1 (stereo not given)	inactive
N#C/C(=C\c1ccc(O)c(O)c1)C(=O)NCCCc1ccccc1	8.38 µM (active)
O=C(Nc1ccc(O)cc1)c1ccc2c(c1)C(=O)N(N1C(=O)c3ccccc3C1=O)C2=O	6.05 µM (active)
O=c1c(OC2OC(CO)C(O)C(O)C2O)c(-c2ccc(O)c(O)c2)oc2cc(O)cc(O)c12 (stereo not given)	6.33 µM (active)
CCCCC(CC)CN=C(N)NC(N)=NCCCCCCN=C(N)NC(N)=NCC(CC)CCCC (stereo not given)	inactive
Cn1c(SCC(=O)c2cc(Cl)c(Cl)s2)nnc1-c1ccco1	inactive
CN(C)c1ccc(NC(=O)CN2CCC(C(=O)c3ccc(F)cc3)CC2)cc1	3.05 µM (active)
Cc1ccc(C2=NOC(=O)/C2=C\c2ccc(C)o2)cc1	inactive
COc1cc(/C=N/N(C)C)cc(Br)c1O	3.75 µM (active)
Cc1ccc(S(=O)(=O)CCSC(=N)N)cc1	inactive
NS(=O)(=O)c1cc(C(=O)NC2CCSc3ccccc32)ccc1Cl (stereo not given)	inactive
O=C1SC(SCc2ccccc2)=N/C1=C\c1ccco1	inactive
O=C1NN(c2ccccc2)C(=O)/C1=C/c1ccc(-c2cccc(C(=O)O)c2)o1	14.1 µM (active)
Cc1cnc(C(=O)Nc2ccc(S(=O)(=O)NCC(C)C)cc2)cn1	inactive
C/C(=N/OC(=O)C1CC1)c1cc(-c2ccc(Cl)cc2)no1	inactive

SMILES	IC50
COc1ccc(NCN2C(=O)C3C4C=CC(C4)C3C2=O)cc1 (stereo not given)	11.4 µM (active)
O=C1CC(N2CCN(c3ccc(O)cc3)CC2)C(=O)N1Cc1cccs1 (stereo not given)	4.71 µM (active)
CC1(c2ccccc2)NC(=O)N(CC(=O)Nc2ccc(S(=O)(=O)Nc3ncccn3)cc2)C1=O (stereo not given)	inactive
O=c1oc2cc(O)ccc2c2ccccc12	8.47 µM (active)
CN(C)c1ccc(NC(=O)c2cccc(N3C(=O)CCC3=O)c2)cc1	6.4 µM (active)
COc1ccc(NC2CCCN(C(=O)CSc3ccccc3)C2)cc1 (stereo not given)	4.76 µM (active)
CCn1ccc(C(=O)N2CCN(c3ncccn3)CC2)n1	inactive
O=C(Nc1cccc(NC(=O)c2ccco2)c1)c1ccc([N+](=O)[O-])cc1	inactive
O=C1c2ccccc2C(=O)N1CCc1c[nH]c2ccc(O)cc12	7.26 µM (active)
COCCCN(Cc1ccco1)C(=O)Cn1ncc2c(=O)oc3ccc(C)cc3c21	inactive
CCOC(=O)c1ccc(NC(=O)CC2NCCNC2=O)cc1 (stereo not given)	inactive
COC(=O)Nc1ccc(S(=O)(=O)N2CCCC(C(=O)N3CCOCC3)C2)cc1 (stereo not given)	inactive
O=C1NN(c2ccccc2)C(=O)/C1=C\c1coc2ccc(O)cc2c1=O	10.7 µM (active)
CC(C)(C)c1ccc(C(=O)n2cnc3ccccc32)cc1	inactive
O=C(Nc1ccc(O)cc1)c1ccc2c(c1)C(=O)N(Cc1ccco1)C2=O	8.35 µM (active)
COc1ccc(-c2csc(NNC3=NCCCCC3)n2)cc1	40 µM (active)
CC(=O)NCCc1c[nH]c2ccc(O)cc12	7 µM (active)
CCn1cnc2cc(NCc3cccc(OC)c3O)ccc21	3.71 µM (active)
CNC(=O)CS(=O)CC(=O)Nc1cc(OCCOC)c(Cl)cc1Cl (stereo not given)	inactive
COc1cc(/C=C2\SC(=Nc3ccc(Cl)c(C(=O)O)c3)NC2=O)c(Br)c(Br)c1O	3.98 µM (active)
CC(C)OCCCNC1=C(Cl)C(=O)c2ccccc2C1=O	inactive
